High-throughput results: PubChem BioAssay, National Center for Advancing Translational Sciences (NCATS)
A selection: hits, their analogues and other compounds. The true share with any hit is near 21%.
D3 antag: blocks the human D3 dopamine receptor | AID 652054 | 360,000 tested, 2.5% active | P35462 | D3R cells, DiscoveRx beta-arrestin luminescence, antagonist mode; active compounds read low | max response, negative = inhibition, %; in the data active = max response below about -50%; inconclusive = no clear call, values can overlap the other calls; also: % is scaled to controls: 0 for no effect and ±100 for the full control effect
Target sequence (P35462 whole entry, looked up): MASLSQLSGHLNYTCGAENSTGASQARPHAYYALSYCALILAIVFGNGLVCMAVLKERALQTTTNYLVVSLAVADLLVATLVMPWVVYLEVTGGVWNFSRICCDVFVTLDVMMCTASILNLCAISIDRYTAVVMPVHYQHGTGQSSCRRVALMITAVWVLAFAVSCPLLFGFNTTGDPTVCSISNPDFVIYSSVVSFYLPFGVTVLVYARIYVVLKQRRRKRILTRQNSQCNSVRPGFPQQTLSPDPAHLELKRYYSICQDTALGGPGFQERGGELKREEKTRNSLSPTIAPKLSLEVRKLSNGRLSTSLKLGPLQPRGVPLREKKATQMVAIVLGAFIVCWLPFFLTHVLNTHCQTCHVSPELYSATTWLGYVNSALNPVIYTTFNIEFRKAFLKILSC
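Cells plated overnight at 1500 cells/well, then exposed to library compounds with dopamine controls for 90 minutes at 37 degrees C. DiscoveRx reagent added for 30–60 minutes at room temperature; luminescence read, quantitative HTS format.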
D3 ag: agonists of human D3 dopamine receptor | 410,000 tested, 0.58% active | D3R DiscoveRx beta-arrestin cells, luminescence, 90 min | max activation, %; in the data active = max activation above about 30%; also: 0% is about no effect
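Cells at 1500/well, incubated overnight, then treated with pinned compounds (dopamine as control) for 90 min at 37 degrees C. DiscoveRx reagent added for 30 - 60 minutes at room temperature; luminescence read.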
ClpP mod: qHTS Assay for Activators of ClpP | ATP-dependent Clp protease proteolytic subunit (Bacillus subtilis (strain 168)), P80244 | purified B. subtilis ClpP, FRET peptide cleavage, 20 min | Potency, µM (highest dose often 57.5 µM), without a hit: at the top dose activity change, negative = active | 340,000 tested, 1.9% active | AID 651965, 2013; active = well fitted falling curve with a large enough effect; inconclusive = small, poorly fitted or top-dose-only effect; inactive = no such curve, though single readings can be large or run the other way; also: potency is read from the fitted curve at half-maximal effect; the source files actives as falling curves though it sought activators and does not explain the sign; nearly all actives have a fitted effect of over 65% in size
Target sequence (P80244 whole entry, looked up): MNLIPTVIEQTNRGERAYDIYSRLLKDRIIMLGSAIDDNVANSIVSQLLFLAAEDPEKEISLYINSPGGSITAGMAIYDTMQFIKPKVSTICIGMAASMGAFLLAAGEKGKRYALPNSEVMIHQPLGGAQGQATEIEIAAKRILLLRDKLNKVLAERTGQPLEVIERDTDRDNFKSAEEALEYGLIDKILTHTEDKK
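Purified B. subtilis ClpP, 10 microg/mL final in Tris/HCl pH8 with KCl, BSA, glycerol and Tween-20, cleaved an Abz/nitrotyrosine-quenched decapeptide. Fluorescence (ex 320, em 430) was read at 0 and 20 min at room temperature. Delta was normalized to 5.8 microM ADEP and DMSO/no-enzyme controls.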
TDP1 cell noCPT: qHTS for Inhibitors of human tyrosyl-DNA phosphodiesterase 1 (TDP1): qHTS in cells in absence of CPT; Potency, µM (doses to about 46.2 µM), inactives show top-dose activity change, negative = growth inhibition, most hits filed as inhibitors; 420,000 tested, 15% active; DT40 Tdp1-/- hTDP1 cells, no CPT, ATP luminescence, 48 h; AID 686978, 2013; also: potency is read from the fitted curve at half-maximal effect; % is scaled to controls: 0 for no effect and ±100 for the full control effect; nearly all actives have a fitted effect of over 55% in size
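Compound effects on proliferation are scored in DT40 Tdp1-/-;hTDP1 cells in the absence of CPT. ATP levels (CellTiter-Glo luminescence) are recorded after a ≥48 hr, 37 °C incubation.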
TDP1 cell CPT: DT40-hTDP1 cell growth loss with CPT; chicken DT40 Tdp1-/-;hTDP1 cells + 20 nM CPT, ATP luminescence, 48 h; Potency, µM (highest dose often 46.2 µM), inactives show at the highest dose activity change, negative = growth inhibition, actives largely listed as inhibitors; 420,000 tested, 12% active; AID 686979; also: potency is read from the fitted curve at half-maximal effect; % is scaled to controls: 0 for no effect and ±100 for the full control effect; nearly all actives have a fitted effect of over 55% in size
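Chicken DT40 Tdp1-/- cells complemented with human TDP1, 400 cells/well, exposed to compounds plus 20 nM camptothecin for at least 48 h at 37 C; viability read as ATP content by CellTiter-Glo luminescence.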
IL-1B inflam inh: blocks inflammasome-driven IL-1 beta release | THP-1 LPS/ATP IL-1B secretion, AlphaLISA, 16 h; active compounds read low | activity change, % at 57.5 µM | 360,000 tested, 4.7% active | AID 743279; in the data active = activity change below about -50%; inconclusive = mostly about -30% to -49%; also: % is scaled to controls: 0 for no effect and ±100 for the full control effect
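Secreted IL-1B measured by AlphaLISA bead assay after 16 h compound exposure of THP-1 cells; compounds (final up to 57.5 uM) added 1 h before LPS (250 ng/mL) and ATP (1.25 mM) stimulation; lower signal means less secretion.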
* = called active by the depositor; ? = inconclusive; / = no result given. Unless noted, calls follow the shape of the dose curve; as a rule, active = well fitted inhibition curve with a large enough effect; inconclusive = small, poorly fitted or top-dose-only effect; inactive = flat fitted curve, though single readings scatter.

SMILES | D3 antag | D3 ag | ClpP mod | TDP1 cell noCPT | TDP1 cell CPT | IL-1B inflam inh
CC(C)N(Cc1ccccc1)C(=O)COC(=O)c1cc[n+]([O-])cc1 | 20 | 0 | 1% | -19% | -11% | -5
CC1=C(C(=O)Nc2cccnc2)C(c2ccccc2)n2nc(SCc3ccccc3F)nc2N1 (stereo not drawn) | / | -10 | -18% | ? | ? | /
CCCCn1nnnc1NCc1ccc(N2CCCC2)cc1 | -11 | -1 | -2% | ? | ? | 0
Cc1ccccc1N1CCN(Cc2c(C#N)c3ccccc3n2C)CC1 | -57* | -18 | 0% | ? | 18µM* | 11
COc1cccc(CNC(=O)CCCn2nc(C)c3c(C)n(-c4ccc(C)cc4)nc3c2=O)c1OC | 8 | 2 | -2% | ? | 10µM* | -15
Cc1ccccc1OCC(=O)N/N=C/c1ccc(N2CCOCC2)o1 | -2 | -3 | -4% | ? | ? | ?
O=C(c1ccco1)N1CCCC(N2CCN(c3cccc(C(F)(F)F)c3)CC2)C1 (stereo not drawn) | -65* | -18 | 0% | 21µM* | 16µM* | ?
COc1ccc(C(C)(NC(C)=O)c2nc(-c3ccccc3OC)cs2)cc1 (stereo not drawn) | -88* | -4 | 1% | 12µM* | 18µM* | -23
COc1ccc(Cn2c(CO)cnc2SCC(=O)NCc2ccco2)cc1 | / | 0 | -1% | 7% | 3% | /
CC(=O)N1CCc2c(sc3c2c(=O)n(-c2ccccc2)c(=O)n3CC(=O)c2ccc(Cl)cc2)C1 | / | -10 | -4% | ? | -21% | /
Cc1cc(C)cc(NC(=O)COC(=O)CCn2c(C)csc2=O)c1 | -2 | -4 | 0% | -17% | -16% | 17
CCOC(=O)C1CCN(Cc2ccc(OC)c(C)c2OC)CC1 | 0 | -8 | -3% | ? | -27% | -3
CCOc1cc(C)nc(NCCc2ccc(OC)c(OC)c2)n1 | 19 | -2 | -1% | 20µM* | ? | -57*
CSc1ccc(CNC(=O)CCn2ccc3cc(S(=O)(=O)N4CCCC4)ccc32)cc1 | 7 | -3 | -1% | ? | ? | -28
Cc1cc(C)c(NC(=O)Cn2nnc(-c3nc(-c4ccncc4)no3)c2N)c(C)c1 | / | 2 | -2% | -4% | 0% | /
COc1ccc(CNC(=O)CSc2ncc3c(n2)-c2ccc(Cl)cc2N(Cc2ccc(F)cc2)S3(=O)=O)cc1OC | / | -23 | 2% | 12µM* | 12µM* | /
CN1CCCC1CCNC1C2CC3CC(C2)CC1C3 (stereo not drawn) | -21 | -7 | -1% | 16µM* | 8.2µM* | -13
CCOC(=O)N1CCN(C(=O)c2ccccc2NC(=O)c2ccc(C(C)(C)C)cc2)CC1 | -5 | 0 | / | -26% | 6% | 31
Fc1ccccc1C1c2cccn2CCN1C(=S)Nc1ccc(Br)cc1 (stereo not drawn) | -64* | -21 | / | ? | 21µM* | -86*
O=S(=O)(c1ccc(C2CCCCC2)cc1)N1CCN(c2cc(Cl)ccc2Cl)CC1 | / | 3 | 0% | / | / | /
CN(Cc1ccc(Cl)cc1Cl)C(=O)CNC(=O)c1ccc2c(c1)OCO2 | -4 | -9 | -15% | -25% | -2% | -7
CCN(CC)C(=O)[C@H]1C[C@H](CC(=O)NCCc2ccccn2)C(=O)N2CCc3c([nH]c4cc(-c5ccco5)ccc34)[C@]12C | 2 | -6 | 4% | ? | 18µM* | 4
CCC(C)(C)NC(=O)C1CCN(S(=O)(=O)c2ccc3c(c2)CCCN3C(C)=O)CC1 | / | 0 | -1% | 0% | 3% | /
COc1ccc(NC(=O)Cn2c(C)c3cnn(-c4ccccc4)c(=O)c3c2C)c(OC)c1 | / | 6 | -4% | -18% | -18% | /
CCN(CC)CCCNC(=O)c1cc(-c2ccc(Cl)cc2)on1 | 14 | -17 | 3% | 23µM* | ? | -18
SMILES | D3 antag | D3 ag | ClpP mod | TDP1 cell noCPT | TDP1 cell CPT | IL-1B inflam inh
O=C(Nc1ncccc1O)c1cccc(S(=O)(=O)NCc2ccccc2)c1 | 13 | 11 | -3% | -9% | -4% | -2
CCn1nc(NC(=O)c2cccs2)c2cc3ccccc3nc21 | 22 | 12 | -6% | ? | ? | ?
CC1CCOC2(O1)C(=O)N(CN1CCN(c3ccccc3F)CC1)c1ccccc12 (stereo not drawn) | -54* | -8 | -3% | -9% | 4% | 7
COc1ccc(NCc2ccsc2)cc1 | 8 | 8 | 1% | 4% | 5% | ?
Cc1ccc(NC(=O)CN2CCCN(Cc3cc(C)ccc3C)S2(=O)=O)c(Cl)c1 | / | -2 | -4% | ? | 18µM* | /
CN(C)c1ccc(C(C(=O)NCC2CCCO2)N(Cc2ccccc2)C(=O)c2snc(C(N)=O)c2N)cc1 (stereo not drawn) | 47 | 10 | / | 18µM* | 10µM* | -11
CCOc1ccc(NS(=O)(=O)c2cc(Br)cc3c2N(C(=O)C2CC2)CC3)cc1 | / | 6 | 0% | ? | ? | /
Cc1cccc(NC(=S)NCCO)c1C | 8 | 0 | 1% | -3% | -11% | 18
COc1cc(OC)cc(C(=O)NCC(=O)NCC(c2ccco2)N2CCCCC2)c1 (stereo not drawn) | 2 | -5 | -3% | -8% | -5% | 8
CN1CCCC1CN1CCCC1 (stereo not drawn) | -7 | -1 | -1% | -2% | -12% | 20
Cn1c(=O)c2[nH]c(CCNC(=O)c3ccccc3)nc2n(C)c1=O | 4 | 2 | / | 0% | 7% | 7
COc1ccc2c(C)nc(Nc3nc(C)cc(C)n3)nc2c1 | 24 | -9 | ? | 3.3µM* | 2.9µM* | 10
Cc1ccc2c(C)c(C(=O)N(C)C(C)c3ccon3)oc2c1C (stereo not drawn) | 12 | -1 | / | 16µM* | ? | -9
CC[N+](CC)(CC)c1ccc(/C=C/c2ccc3ccccc3n2)cc1 | / | / | -2% | 0.071µM* | 0.089µM* | /
COc1ccc(C(CCNCc2ccc(OC(C)C)cc2)c2ccccc2OC)cc1 (stereo not drawn) | 15 | -10 | 0% | 16µM* | 23µM* | -89*
